Test results published in PubChem BioAssay (EPA / NIEHS).
Calls of active or inactive are those of the source. How the source made its calls: active means hit-call score of the fitted dose curve at least 0.9, where 1 is the maximum; inactive means score below 0.9.

Experiments:
Settings in all cases: mRNA level, 48 h; actives raise or lower the signal
CYP4A11 (gene 1579) = assay: LTEA_HepaRG_CYP4A11: Life Technologies and Expression Analysis (LTEA) Assay for CYP4A11 using HepaRG (AID 2283486)
Procedure, shortened: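 Readout is CYP4A11 mRNA induction or suppression (qRT-PCR, ACTB/GAPDH/POLR2A normalization) in human HepaRG cells after 48 h chemical treatment, concentrations to 100 uM in 0.5% DMSO, fitted bidirectionally against vehicle.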

[1] = read-out: Cytochrome P450 3A4 (Homo sapiens) (UniProt P08684); assay: LTEA_HepaRG_CYP3A4: Life Technologies and Expression Analysis (LTEA) Assay for CYP3A4 using HepaRG (AID 2283487)
Procedure, shortened: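 HepaRG, 48 h exposure, 8-pt CRC from 100 uM (half-log), 0.5% DMSO, duplicates; serum-free induction medium. Readout: CYP3A4 mRNA, qRT-PCR, ACTB/GAPDH/POLR2A normalization. Bidirectional fit vs DMSO.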

[2] = read-out: DNA damage-inducible transcript 3 (DDIT3), DDIT3 (gene 1649); assay: LTEA_HepaRG_DDIT3: Life Technologies and Expression Analysis (LTEA) Assay for DNA damage-inducible transcript 3 (DDIT3) using HepaRG (AID 2283488)
Procedure, shortened: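 qRT-PCR readout (Fluidigm TaqMan), housekeeping-normalized to ACTB, GAPDH, POLR2A. HepaRG cells, 48 h exposure, 8-point half-log series from 100 uM in 0.5% DMSO, duplicates. Gain or loss of signal fitted against DMSO baseline.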

[3] = read-out: Pro-epidermal growth factor (Homo sapiens) (UniProt P01133); assay: LTEA_HepaRG_EGF: Life Technologies and Expression Analysis (LTEA) Assay for Epidermal growth factor (EGF) using HepaRG (AID 2283489)
Procedure, shortened: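 EGF expression changes in human HepaRG cells are scored by bidirectional fitting relative to 0.5% DMSO controls. Chemicals are tested at eight half-log concentrations up to 100 uM for 48 h in serum-free induction medium.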

[4] = read-out: Early growth response protein 1 (EGR1) transcription factor, EGR1 (gene 1958); assay: LTEA_HepaRG_EGR1: Life Technologies and Expression Analysis (LTEA) Assay for Early growth response protein 1 (EGR1) transcription factor using HepaRG (AID 2283490)
Procedure, shortened: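 EGR1 expression change in human HepaRG after 48 h chemical exposure, assessed by housekeeping-normalized qRT-PCR; concentration-response up to 100 uM, fitted in both directions against DMSO controls.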

[5] = read-out: Ezrin (EZR), EZR (gene 7430); assay: LTEA_HepaRG_EZR: Life Technologies and Expression Analysis (LTEA) Assay for Ezrin (EZR) using HepaRG (AID 2283491)
Procedure, shortened: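 Read-out is EZR transcript level by qRT-PCR, normalized to three housekeeping genes and fitted bidirectionally against the DMSO control. Human HepaRG cells received test chemicals for 48 h at eight half-log concentrations up to 100 uM in 0.5% DMSO.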

[6] = read-out: Cytochrome P450 3A7 (Homo sapiens) (UniProt P24462); assay: LTEA_HepaRG_CYP3A7: Life Technologies and Expression Analysis (LTEA) Assay for CYP3A7 using HepaRG (AID 2283492)
Procedure, shortened: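 Cells were thawed, plated, cultured 48 h, then treated for a further 48 h with chemicals (eight-point half-log series from 100 uM, 0.5% DMSO). RNA was isolated and CYP3A7 expression quantified by qRT-PCR normalised to ACTB, GAPDH and POLR2A.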

CYP3A5 (gene 1577) = assay: LTEA_HepaRG_CYP3A5: Life Technologies and Expression Analysis (LTEA) Assay for CYP3A5 using HepaRG (AID 2283493)
Procedure, shortened: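 qRT-PCR read-out: CYP3A5 transcript in HepaRG lysates, housekeeping-normalized (ACTB/GAPDH/POLR2A), fitted bidirectionally against 0.5% DMSO baseline. Exposure 48 h, eight half-log concentrations up to 100 uM, duplicates.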

[7] = read-out: Fatty Acid-Binding Protein 1 (FABP1), FABP1 (gene 2168); assay: LTEA_HepaRG_FABP1: Life Technologies and Expression Analysis (LTEA) Assay for Fatty Acid-Binding Protein 1 (FABP1) using HepaRG (AID 2283494)
Procedure, shortened: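 Values reflect bidirectional concentration-response fitting of FABP1 mRNA change against 0.5% DMSO controls. Human HepaRG cultures received eight half-log doses (top 100 uM) for 48 h; expression quantified by TaqMan qRT-PCR with housekeeping-gene normalization.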

[8] = read-out: Cytochrome P450 4A22 (Homo sapiens) (UniProt Q5TCH4); assay: LTEA_HepaRG_CYP4A22: Life Technologies and Expression Analysis (LTEA) Assay for Cytochrome P450 4A22 (CYP4A22) using HepaRG (AID 2283495)
Procedure, shortened: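 Cryopreserved HepaRG cells, plated and cultured 48 h, then switched to serum-free induction medium and treated 48 h (duplicates, up to 100 uM, half-log steps, 0.5% DMSO). Expression change of CYP4A22 was fitted bidirectionally against vehicle.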

Measured: AC50

Sequence of Cytochrome P450 3A7 (Homo sapiens) (P24462 whole entry, looked up): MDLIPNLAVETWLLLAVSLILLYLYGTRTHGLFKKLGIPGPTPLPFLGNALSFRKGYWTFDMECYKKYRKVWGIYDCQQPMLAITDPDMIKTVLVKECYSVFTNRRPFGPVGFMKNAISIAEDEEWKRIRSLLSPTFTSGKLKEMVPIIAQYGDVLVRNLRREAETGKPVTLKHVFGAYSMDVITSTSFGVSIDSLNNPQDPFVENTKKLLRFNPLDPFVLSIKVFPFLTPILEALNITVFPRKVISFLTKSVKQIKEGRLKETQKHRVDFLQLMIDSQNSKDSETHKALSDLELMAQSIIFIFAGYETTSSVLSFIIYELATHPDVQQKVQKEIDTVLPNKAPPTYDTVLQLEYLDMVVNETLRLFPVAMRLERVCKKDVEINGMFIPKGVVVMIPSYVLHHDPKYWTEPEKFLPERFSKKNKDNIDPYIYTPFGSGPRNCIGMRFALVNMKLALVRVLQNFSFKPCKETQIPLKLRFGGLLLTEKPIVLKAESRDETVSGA
Sequence of Cytochrome P450 3A4 (Homo sapiens) (P08684 whole entry, looked up): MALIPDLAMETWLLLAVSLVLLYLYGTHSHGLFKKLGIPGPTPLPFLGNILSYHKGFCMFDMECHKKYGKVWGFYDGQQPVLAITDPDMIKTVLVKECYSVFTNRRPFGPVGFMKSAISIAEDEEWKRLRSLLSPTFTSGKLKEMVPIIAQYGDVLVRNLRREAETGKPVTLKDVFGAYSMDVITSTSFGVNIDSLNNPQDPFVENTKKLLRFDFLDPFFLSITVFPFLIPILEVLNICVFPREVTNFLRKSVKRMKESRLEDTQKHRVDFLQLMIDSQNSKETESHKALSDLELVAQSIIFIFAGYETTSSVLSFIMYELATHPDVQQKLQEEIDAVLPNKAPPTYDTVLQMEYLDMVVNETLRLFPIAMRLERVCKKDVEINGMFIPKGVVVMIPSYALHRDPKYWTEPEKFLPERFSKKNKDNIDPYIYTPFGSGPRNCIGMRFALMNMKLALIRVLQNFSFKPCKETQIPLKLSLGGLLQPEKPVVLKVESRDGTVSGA

CCCCOC(=O)CCCCC(=O)OCCCC
inactive: CYP4A11 (gene 1579) | [1] | [2] | [3] | [4] | [5] | [6] | CYP3A5 (gene 1577) | [7] | [8]

NC=O
inactive: CYP4A11 (gene 1579) | [1] | [2] | [3] | [4] | [5] | [6] | CYP3A5 (gene 1577) | [7] | [8]

COc1ccc(OC(F)(F)F)cc1CN[C@H]1CCCN[C@H]1c1ccccc1
active: CYP4A11 (gene 1579) 9.12 µM | [1] 91.9 µM | [2] 72.8 µM | [3] 50 µM | [4] 86.6 µM | CYP3A5 (gene 1577) 78.5 µM | [7] 77.9 µM | [8] 15.8 µM
inactive: [5] | [6]

CN(C)CCCN(C)CCCN(C)C
inactive: CYP4A11 (gene 1579) | [1] | [2] | [3] | [4] | [5] | [6] | CYP3A5 (gene 1577) | [7] | [8]

Oc1ccccc1O
inactive: CYP4A11 (gene 1579) | [1] | [2] | [3] | [4] | [5] | [6] | CYP3A5 (gene 1577) | [7] | [8]

CC(=O)S[C@H](C(=O)N[C@H]1Cc2ccccc2[C@H]2CCC[C@@H](C(=O)O)N2C1=O)C(C)C
inactive: CYP4A11 (gene 1579) | [1] | [2] | [3] | [4] | [5] | [6] | CYP3A5 (gene 1577) | [7] | [8]

CCCC[C@H]1CN(CC2CCOCC2)C(=O)OC12CCN(C1(C)CCN(C(=O)c3c(C)ncnc3C)CC1)CC2
inactive: CYP4A11 (gene 1579) | [1] | [2] | [3] | [4] | [5] | [6] | CYP3A5 (gene 1577) | [7] | [8]

O=C(O)CC(O)(CC(=O)O)C(=O)O
inactive: CYP4A11 (gene 1579) | [1] | [2] | [3] | [4] | [5] | [6] | CYP3A5 (gene 1577) | [7] | [8]

COc1ccc(C(=O)Nc2nc3ccccc3c(NCc3ccccc3)c2C#N)cc1
active: CYP4A11 (gene 1579) 28.3 µM | [4] 21.7 µM | [6] 14.3 µM | CYP3A5 (gene 1577) 2.67 µM | [7] 18 µM | [8] 27.1 µM
inactive: [1] | [2] | [3] | [5]

CN(C)C(=O)NC1(c2ccccc2)CCN(CC[C@@]2(c3ccc(F)c(F)c3)CN(C(=O)c3ccccc3)CCO2)CC1
active: CYP4A11 (gene 1579) 47 µM | [1] 2.69 µM | [2] 56.6 µM | [6] 2.8 µM | [8] 47.3 µM
inactive: [3] | [4] | [5] | CYP3A5 (gene 1577) | [7]

O=C1c2c(O)cccc2Cc2cccc(O)c21
inactive: CYP4A11 (gene 1579) | [1] | [2] | [3] | [4] | [5] | [6] | CYP3A5 (gene 1577) | [7] | [8]

CC(C)OC(=O)C(C)(C)Oc1ccc(C(=O)c2ccc(Cl)cc2)cc1
inactive: [1] | [2] | [3] | [4] | [6] | CYP3A5 (gene 1577)
active: CYP4A11 (gene 1579) 3.85 µM | [5] 0.536 µM | [7] 50 µM | [8] 2.19 µM

O=C(N[C@@H](c1ccccc1)[C@@H]1CCCCN1)c1cccc(C(F)(F)F)c1Cl
inactive: [3] | [5] | [6]
active: CYP4A11 (gene 1579) 24.2 µM | [1] 86.9 µM | [2] 50 µM | [4] 83.3 µM | CYP3A5 (gene 1577) 90.6 µM | [7] 33.2 µM | [8] 23.1 µM

NC1CCCCC1
inactive: CYP4A11 (gene 1579) | [1] | [2] | [3] | [4] | [5] | [6] | CYP3A5 (gene 1577) | [7] | [8]

C#CC(O)C(CC)CCCC (stereo not given)
inactive: CYP4A11 (gene 1579) | [1] | [2] | [3] | [4] | [5] | [6] | CYP3A5 (gene 1577) | [7] | [8]

Cc1ccc(C(C)(C)C)c(O)c1
inactive: CYP4A11 (gene 1579) | [1] | [2] | [3] | [4] | [5] | [6] | CYP3A5 (gene 1577) | [7] | [8]

CO[C@@H]1COCC[C@@H]1N[C@@H]1CC[C@@](C(=O)N2CCc3ncc(C(F)(F)F)cc3C2)(C(C)C)C1
inactive: CYP4A11 (gene 1579) | [1] | [2] | [3] | [4] | [5] | [6] | CYP3A5 (gene 1577) | [7] | [8]

N[C@@H](Cc1c[nH]c2ccccc12)C(=O)O
inactive: CYP4A11 (gene 1579) | [1] | [2] | [3] | [4] | [5] | [6] | CYP3A5 (gene 1577) | [7] | [8]

S=c1[nH]c2ccccc2s1
inactive: CYP4A11 (gene 1579) | [1] | [2] | [3] | [4] | [5] | [6] | CYP3A5 (gene 1577) | [7] | [8]

CC(C)c1cccc(C(C)C)c1NC(=O)NS(=O)(=O)c1cc(C(C)(C)O)co1
inactive: [2] | [3] | [4] | [5] | [6] | CYP3A5 (gene 1577)
active: CYP4A11 (gene 1579) 29.5 µM | [1] 3.54 µM | [7] 43.1 µM | [8] 31.6 µM
